PubChem BioAssay (NCI)
Compounds without any hit were thinned out: in the full panel of roughly 83,000, 20% have a hit.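 Cell lines were cultured in 96-well plates, exposed to a single compound concentration, and assessed for percent growth 48 hours later.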

How the values were obtained:
Test in all cases: NCI-60 one-dose screen, 48 h (100 = growth as untreated, 0 = no growth, -100 = all killed)
Details in all cases: 10 µM unless noted; active = growth percent below 10; inactive = the rest
NCI-H226 lung = test system: NCI-H226 lung
NCI-H322M lung = test system: NCI-H322M lung
HOP-62 NSCLC = test system: HOP-62 NSCLC
NCI-H460 lung = test system: NCI-H460 lung
HOP-92 NSCLC = test system: HOP-92 NSCLC
NCI-H522 lung = test system: NCI-H522 lung
A549/ATCC NSCLC = test system: A549/ATCC NSCLC
786-0 renal = test system: 786-0 renal
COLO 205 colon = test system: COLO 205 colon
DU-145 prostate = test system: DU-145 prostate
K-562 leukemia = test system: K-562 leukemia
MALME-3M melanoma = test system: MALME-3M melanoma
MDA-MB-231 breast = test system: MDA-MB-231 breast
RXF 393 renal = test system: RXF 393 renal
SF-268 CNS = test system: SF-268 CNS
SF-295 CNS = test system: SF-295 CNS
SF-539 CNS = test system: SF-539 CNS
UACC-257 melanoma = test system: UACC-257 melanoma
M14 melanoma = test system: M14 melanoma

Measured: growth

Cc1ccc(NC(=O)c2ccccc2Cl)cc1
inactive: NCI-H226 lung 108% | NCI-H322M lung 113% | HOP-62 NSCLC 113% | NCI-H460 lung 101% | HOP-92 NSCLC 75.5% | NCI-H522 lung 98.6% | A549/ATCC NSCLC 106% | 786-0 renal 105% | COLO 205 colon 120% | DU-145 prostate 112% | K-562 leukemia 99.6% | MALME-3M melanoma 123% | MDA-MB-231 breast 118% | RXF 393 renal 108% | SF-268 CNS 109% | SF-295 CNS 108% | SF-539 CNS 107% | UACC-257 melanoma 131% | M14 melanoma 114%

Oc1cccnc1CN1CCCC1
inactive: NCI-H226 lung 97.9% | NCI-H322M lung 102% | HOP-62 NSCLC 111% | NCI-H460 lung 107% | HOP-92 NSCLC 79.7% | NCI-H522 lung 97.1% | A549/ATCC NSCLC 98.2% | DU-145 prostate 113% | K-562 leukemia 99.5% | MALME-3M melanoma 107% | MDA-MB-231 breast 105% | RXF 393 renal 116% | SF-268 CNS 104% | SF-295 CNS 113% | SF-539 CNS 102% | UACC-257 melanoma 98.3% | M14 melanoma 112%

O=C(NCCc1ccccc1)/C(=C\c1ccc(Cl)cc1Cl)NC(=O)c1ccccc1
inactive: NCI-H226 lung 101% | NCI-H322M lung 101% | HOP-62 NSCLC 98.7% | NCI-H460 lung 97.1% | NCI-H522 lung 90% | A549/ATCC NSCLC 101% | 786-0 renal 107% | COLO 205 colon 92.9% | K-562 leukemia 122% | MALME-3M melanoma 79.4% | MDA-MB-231 breast 90.8% | RXF 393 renal 92.8% | SF-268 CNS 95% | SF-295 CNS 99.5% | SF-539 CNS 94.1% | UACC-257 melanoma 96.6% | M14 melanoma 96.4%

S=C=Nc1ccc2ccccc2c1
inactive: NCI-H226 lung 101% | NCI-H322M lung 109% | HOP-62 NSCLC 98.3% | NCI-H460 lung 105% | HOP-92 NSCLC 79% | NCI-H522 lung 97.3% | A549/ATCC NSCLC 100% | COLO 205 colon 111% | DU-145 prostate 107% | K-562 leukemia 96% | MALME-3M melanoma 102% | MDA-MB-231 breast 117% | RXF 393 renal 110% | SF-268 CNS 108% | SF-295 CNS 108% | SF-539 CNS 99.9% | UACC-257 melanoma 99.7% | M14 melanoma 103%

CCC(C)c1c(N)n(S(=O)(=O)c2ccc(C)cc2)oc1=O (centres undefined)
inactive: NCI-H226 lung 111% | NCI-H322M lung 123% | HOP-62 NSCLC 112% | NCI-H460 lung 105% | HOP-92 NSCLC 105% | NCI-H522 lung 90.1% | A549/ATCC NSCLC 108% | 786-0 renal 119% | COLO 205 colon 124% | DU-145 prostate 115% | K-562 leukemia 130% | MALME-3M melanoma 135% | MDA-MB-231 breast 108% | RXF 393 renal 125% | SF-268 CNS 109% | SF-295 CNS 104% | SF-539 CNS 96.6% | UACC-257 melanoma 90.6% | M14 melanoma 105%

Cc1ccc(N2C(=O)c3cccc4c(N)c(S(=O)(=O)O)cc(c34)C2=O)cc1
inactive: NCI-H226 lung 89.7% | NCI-H322M lung 114% | HOP-62 NSCLC 107% | NCI-H460 lung 104% | HOP-92 NSCLC 86.1% | NCI-H522 lung 84.5% | A549/ATCC NSCLC 104% | 786-0 renal 104% | COLO 205 colon 109% | DU-145 prostate 120% | K-562 leukemia 103% | MALME-3M melanoma 135% | MDA-MB-231 breast 106% | RXF 393 renal 111% | SF-268 CNS 108% | SF-295 CNS 129% | SF-539 CNS 107% | UACC-257 melanoma 114% | M14 melanoma 111%

C=CCC(OC(C)=O)c1ccc(OC)c(OC)c1 (centres undefined)
inactive: NCI-H226 lung 119% | NCI-H322M lung 105% | HOP-62 NSCLC 110% | NCI-H460 lung 106% | HOP-92 NSCLC 108% | NCI-H522 lung 92.1% | A549/ATCC NSCLC 104% | 786-0 renal 115% | COLO 205 colon 113% | DU-145 prostate 121% | K-562 leukemia 116% | MALME-3M melanoma 124% | MDA-MB-231 breast 128% | RXF 393 renal 124% | SF-268 CNS 97.8% | SF-295 CNS 101% | SF-539 CNS 108% | UACC-257 melanoma 103% | M14 melanoma 108%

COc1cccc2c1Cc1ccccc1-2
inactive: NCI-H226 lung 94.4% | NCI-H322M lung 114% | HOP-62 NSCLC 113% | NCI-H460 lung 110% | HOP-92 NSCLC 106% | NCI-H522 lung 103% | A549/ATCC NSCLC 107% | 786-0 renal 110% | COLO 205 colon 109% | DU-145 prostate 106% | K-562 leukemia 94.4% | MALME-3M melanoma 117% | MDA-MB-231 breast 93.6% | RXF 393 renal 97.9% | SF-268 CNS 99.8% | SF-295 CNS 103% | SF-539 CNS 107% | UACC-257 melanoma 102% | M14 melanoma 102%

CCOc1ccncc1[N+](=O)[O-]
inactive: NCI-H226 lung 102% | NCI-H322M lung 110% | HOP-62 NSCLC 99.1% | NCI-H460 lung 108% | NCI-H522 lung 106% | A549/ATCC NSCLC 97.5% | 786-0 renal 106% | COLO 205 colon 110% | DU-145 prostate 108% | K-562 leukemia 100% | MDA-MB-231 breast 114% | RXF 393 renal 113% | SF-268 CNS 103% | SF-295 CNS 108% | SF-539 CNS 108% | UACC-257 melanoma 95.2% | M14 melanoma 106%

CCCCCC(=O)OCCC1CCCCC1
inactive: NCI-H226 lung 101% | NCI-H322M lung 99.9% | NCI-H460 lung 105% | HOP-92 NSCLC 70% | NCI-H522 lung 95% | A549/ATCC NSCLC 98.4% | 786-0 renal 106% | COLO 205 colon 101% | DU-145 prostate 98.2% | K-562 leukemia 107% | MALME-3M melanoma 84.1% | MDA-MB-231 breast 114% | RXF 393 renal 104% | SF-268 CNS 93% | SF-295 CNS 108% | SF-539 CNS 97.8% | UACC-257 melanoma 95.9% | M14 melanoma 94%

COc1ccc(C2CCCCC2=O)cc1 (centres undefined)
inactive: NCI-H226 lung 113% | NCI-H322M lung 113% | HOP-62 NSCLC 95.5% | NCI-H460 lung 108% | HOP-92 NSCLC 98.9% | NCI-H522 lung 106% | A549/ATCC NSCLC 104% | 786-0 renal 105% | COLO 205 colon 104% | DU-145 prostate 123% | K-562 leukemia 104% | MALME-3M melanoma 120% | MDA-MB-231 breast 120% | RXF 393 renal 110% | SF-268 CNS 116% | SF-295 CNS 100% | SF-539 CNS 102% | UACC-257 melanoma 106% | M14 melanoma 108%

CCCCCCCCCCC(=O)CCCCCCCCCC
inactive: NCI-H226 lung 103% | NCI-H322M lung 109% | HOP-62 NSCLC 92.3% | NCI-H460 lung 102% | HOP-92 NSCLC 148% | NCI-H522 lung 96.7% | A549/ATCC NSCLC 98.4% | 786-0 renal 99.1% | COLO 205 colon 107% | DU-145 prostate 111% | K-562 leukemia 103% | MALME-3M melanoma 99.1% | MDA-MB-231 breast 119% | RXF 393 renal 113% | SF-268 CNS 108% | SF-295 CNS 93.7% | SF-539 CNS 98.1% | UACC-257 melanoma 101% | M14 melanoma 99.9%

CC1CN(CCO)CC(C)O1 (centres undefined)
inactive: NCI-H226 lung 95.2% | NCI-H322M lung 102% | HOP-62 NSCLC 99.3% | NCI-H460 lung 110% | HOP-92 NSCLC 103% | NCI-H522 lung 108% | A549/ATCC NSCLC 100% | 786-0 renal 104% | COLO 205 colon 117% | DU-145 prostate 107% | K-562 leukemia 98.9% | MALME-3M melanoma 99.7% | MDA-MB-231 breast 101% | RXF 393 renal 132% | SF-268 CNS 99.7% | SF-295 CNS 104% | SF-539 CNS 98.4% | UACC-257 melanoma 105% | M14 melanoma 108%

ClCC(Cl)[C@@H]1CC2C=CC1C2 (some centres undefined)
inactive: NCI-H226 lung 91.7% | NCI-H322M lung 108% | NCI-H460 lung 113% | HOP-92 NSCLC 99.7% | NCI-H522 lung 99.6% | A549/ATCC NSCLC 89.1% | 786-0 renal 94.4% | COLO 205 colon 127% | DU-145 prostate 113% | K-562 leukemia 105% | MALME-3M melanoma 102% | MDA-MB-231 breast 96.8% | RXF 393 renal 105% | SF-268 CNS 108% | SF-295 CNS 91.3% | SF-539 CNS 110% | UACC-257 melanoma 105% | M14 melanoma 112%

NC(=S)N/N=C/c1ccc(OC(=O)COc2ccccc2)cn1
inactive: NCI-H226 lung 92% | NCI-H322M lung 54% | HOP-62 NSCLC 57.9% | NCI-H460 lung 83.5% | HOP-92 NSCLC 63.8% | NCI-H522 lung 58% | A549/ATCC NSCLC 107% | 786-0 renal 22% | DU-145 prostate 26.1% | K-562 leukemia 53.4% | MALME-3M melanoma 52.2% | MDA-MB-231 breast 60% | RXF 393 renal 72.2% | SF-268 CNS 30.7% | SF-295 CNS 111% | UACC-257 melanoma 90.6% | M14 melanoma 15%
